Assay results published in ChEMBL document CHEMBL1961873, “Compounds: GSK PKIS; Assays: Nanosyn kinase panel” (2012).

Each compound was assayed against T1, 3-phosphoinositide-dependent protein kinase 1 (Homo sapiens) (UniProt O15530). Details: at 0.1 µM.
T1 sequence (whole entry): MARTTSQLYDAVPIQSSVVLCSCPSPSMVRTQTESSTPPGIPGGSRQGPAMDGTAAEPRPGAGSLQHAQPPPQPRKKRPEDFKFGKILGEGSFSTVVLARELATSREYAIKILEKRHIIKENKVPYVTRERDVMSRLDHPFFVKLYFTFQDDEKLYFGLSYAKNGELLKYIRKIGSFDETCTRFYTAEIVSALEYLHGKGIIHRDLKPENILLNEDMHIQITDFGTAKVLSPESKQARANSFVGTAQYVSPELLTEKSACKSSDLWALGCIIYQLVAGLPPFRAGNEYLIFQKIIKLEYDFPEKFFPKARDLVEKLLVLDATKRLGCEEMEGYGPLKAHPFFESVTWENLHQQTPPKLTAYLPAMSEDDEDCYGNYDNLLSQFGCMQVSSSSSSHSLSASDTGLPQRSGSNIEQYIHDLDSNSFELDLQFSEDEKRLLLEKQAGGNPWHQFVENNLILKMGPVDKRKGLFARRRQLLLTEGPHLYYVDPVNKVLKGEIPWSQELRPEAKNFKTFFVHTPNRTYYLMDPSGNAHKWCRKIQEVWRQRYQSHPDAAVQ
Compound `CN(C)CCCn1c(-c2nonc2N)nc2cnccc21` has an inhibition of 1.51%. `CN(c1ccc(NC(=O)Nc2ccc(OC(F)(F)F)cc2)cc1)c1ccnc(Nc2cccc(S(N)(=O)=O)c2)n1` showed an inhibition of 0.37%. With `O=C(Nc1ccc(Oc2ccc3[nH]c(NC(=O)c4ccco4)nc3c2)cc1)Nc1cc(C(F)(F)F)ccc1F` the inhibition was 2.37%. Compound `c1ccc(Cc2nc3ccc(Nc4ncnc5ccccc45)cc3[nH]2)cc1` has an inhibition of 0.78%. Work on `C[C@@H](Oc1cc(-n2cnc3ccc(OCC4CCN(C)CC4)cc32)sc1C(N)=O)c1ccccc1C(F)(F)F` yielded an inhibition of 0.45%. `Nc1nccc(-c2c(-c3ccc(F)cc3)nn3cc(C(F)(F)F)ccc23)n1` gave an inhibition of -0.37%. `NC(=O)c1cccc(Nc2nccc(Nc3cccc(F)c3)n2)c1` showed an inhibition of -1.35%. `Nc1nccc(C#Cc2cncnc2Nc2ccc(OCc3cccc(F)c3)c(Cl)c2)n1` was tested, and the inhibition was 2.4%. Compound `NC(=O)c1sc(-n2cnc3ccccc32)cc1OCc1ccccc1Br` has an inhibition of 1.27%. `CN(C)c1cc2c(Nc3ccc4c(cnn4Cc4ccccc4)c3)ncnc2cn1` showed an inhibition of 2.47%. With `NS(=O)(=O)c1ccc(-c2cc3ccncc3cc2OCc2ccccc2)cc1` the inhibition was 3.11%. Compound `Nc1ccc(C#Cc2cncnc2Nc2ccc(OCc3cccc(F)c3)c(Cl)c2)cc1` has an inhibition of -0.28%. `FC(F)(F)c1ccc(-c2nn3ncccc3c2-c2ccnc(Nc3ccc4c(c3)OCCO4)n2)cc1` showed an inhibition of 1.11%. For `Cc1cc(-c2ccccn2)cc(C)c1/C=C/c1cncc(-c2nn[nH]n2)c1`, the inhibition was -0.5%. `CCn1c(-c2nonc2N)nc2c(C#CC(C)(C)O)nc(OCCNC)cc21` was tested, and the inhibition was 1.35%. `Oc1cccc(-c2nc(-c3ccccc3)[nH]c2-c2ccncc2)c1` was tested, and the inhibition was 4.03%. `C[C@@H](Oc1cc(-n2cnc3ccc(OC[C@@H](O)CO)cc32)sc1C(N)=O)c1ccccc1Cl` was tested, and the inhibition was 0.22%. `OCc1ccc(-c2nc(-c3ccccn3)c(-c3ccc4c(c3)OCO4)[nH]2)cc1` showed an inhibition of 3.18%. For `Cc1ccc(NC(=O)CC2CC2)cc1-c1ccc(C(=O)NCC2CC2)cc1`, the inhibition was 1.84%. `COc1ccc(-c2nn3ncccc3c2-c2ccnc(Nc3cccc(C(F)(F)F)c3)n2)cc1` showed an inhibition of -0.15%. `Cc1ccc2c(c1)/C(=N/Nc1ccc(S(N)(=O)=O)cc1)C(=O)N2` was tested, and the inhibition was 0.19%. In the case of `COc1cc(/C=N/Nc2ncnc3c2cnn3C(C)C)ccc1O`, the inhibition is reported as 5.59%. `NS(=O)(=O)c1ccc(NC=C2C(=O)Nc3ccc4ncsc4c32)cc1` gave an inhibition of 30.1%. With `COc1cc(Nc2nccc(-c3cnn4ncccc34)n2)cc(OC)c1` the inhibition was 3.22%. `CCS(=O)(=O)c1ccc(OC)c(Nc2nccc(N(C)c3ccc4c(C)n[nH]c4c3)n2)c1` gave an inhibition of -0.7%. `Cc1ccc(Nc2ccnc(Nc3cccc(C(N)=O)c3)n2)cc1O` was tested, and the inhibition was 2.89%. `CS(=O)(=O)Nc1cccc(-c2ccc3c(NC(=O)C4CC4)n[nH]c3c2)c1` showed an inhibition of -0.34%. In the case of `NS(=O)(=O)c1ccc(Nc2cc(-c3cccc(O)c3)n[nH]2)cc1`, the inhibition is reported as 1.78%. `COC(=O)c1cncc(/C=C/c2c(C)cc(O)cc2C)c1` gave an inhibition of -0.19%. With `COc1cc2ncnc(Nc3ccc(C)c(O)c3)c2cc1OC` the inhibition was 1.3%. For `COC(=O)Nc1nc2cc(Oc3ccc(NC(=O)Nc4cccc(Br)c4)cc3)ccc2[nH]1`, the inhibition was 3.36%. For `[O-][S+]1CCN(Cc2ccc(-c3ccc4ncnc(Nc5ccc(OCc6ccccc6)c(Cl)c5)c4c3)o2)CC1`, the inhibition was 0.06%. In the case of `COc1cc2ncn(-c3cc(OCc4ccccc4S(C)(=O)=O)c(C#N)s3)c2cc1OC`, the inhibition is reported as 5.59%.

The compounds below were run against cAMP-dependent protein kinase catalytic subunit alpha (Homo sapiens) (UniProt P17612). Details: at 0.1 µM.
For `CN(C)CCCn1c(-c2nonc2N)nc2cnccc21`, the inhibition was 2.1%. Work on `CN(c1ccc(NC(=O)Nc2ccc(OC(F)(F)F)cc2)cc1)c1ccnc(Nc2cccc(S(N)(=O)=O)c2)n1` yielded an inhibition of 1.4%. Work on `O=C(Nc1ccc(Oc2ccc3[nH]c(NC(=O)c4ccco4)nc3c2)cc1)Nc1cc(C(F)(F)F)ccc1F` yielded an inhibition of -0.33%. In the case of `c1ccc(Cc2nc3ccc(Nc4ncnc5ccccc45)cc3[nH]2)cc1`, the inhibition is reported as 1.15%. With `C[C@@H](Oc1cc(-n2cnc3ccc(OCC4CCN(C)CC4)cc32)sc1C(N)=O)c1ccccc1C(F)(F)F` the inhibition was -0.41%. `Nc1nccc(-c2c(-c3ccc(F)cc3)nn3cc(C(F)(F)F)ccc23)n1` was tested, and the inhibition was 0.74%. `NC(=O)c1cccc(Nc2nccc(Nc3cccc(F)c3)n2)c1` gave an inhibition of 1.44%. Compound `Nc1nccc(C#Cc2cncnc2Nc2ccc(OCc3cccc(F)c3)c(Cl)c2)n1` has an inhibition of 1.49%. For `NC(=O)c1sc(-n2cnc3ccccc32)cc1OCc1ccccc1Br`, the inhibition was 1.4%. With `CN(C)c1cc2c(Nc3ccc4c(cnn4Cc4ccccc4)c3)ncnc2cn1` the inhibition was 1.45%. For `NS(=O)(=O)c1ccc(-c2cc3ccncc3cc2OCc2ccccc2)cc1`, the inhibition was 1.4%. In the case of `Nc1ccc(C#Cc2cncnc2Nc2ccc(OCc3cccc(F)c3)c(Cl)c2)cc1`, the inhibition is reported as 3.59%. `FC(F)(F)c1ccc(-c2nn3ncccc3c2-c2ccnc(Nc3ccc4c(c3)OCCO4)n2)cc1` gave an inhibition of 6.1%. Work on `Cc1cc(-c2ccccn2)cc(C)c1/C=C/c1cncc(-c2nn[nH]n2)c1` yielded an inhibition of 1.63%. Work on `CCn1c(-c2nonc2N)nc2c(C#CC(C)(C)O)nc(OCCNC)cc21` yielded an inhibition of 11.6%. With `Oc1cccc(-c2nc(-c3ccccc3)[nH]c2-c2ccncc2)c1` the inhibition was 2.46%. Compound `C[C@@H](Oc1cc(-n2cnc3ccc(OC[C@@H](O)CO)cc32)sc1C(N)=O)c1ccccc1Cl` has an inhibition of -0.26%. For `OCc1ccc(-c2nc(-c3ccccn3)c(-c3ccc4c(c3)OCO4)[nH]2)cc1`, the inhibition was 1.99%. Work on `Cc1ccc(NC(=O)CC2CC2)cc1-c1ccc(C(=O)NCC2CC2)cc1` yielded an inhibition of 1.31%. `COc1ccc(-c2nn3ncccc3c2-c2ccnc(Nc3cccc(C(F)(F)F)c3)n2)cc1` gave an inhibition of 2.04%. `Cc1ccc2c(c1)/C(=N/Nc1ccc(S(N)(=O)=O)cc1)C(=O)N2` showed an inhibition of 0.27%. In the case of `COc1cc(/C=N/Nc2ncnc3c2cnn3C(C)C)ccc1O`, the inhibition is reported as 1.05%. Compound `NS(=O)(=O)c1ccc(NC=C2C(=O)Nc3ccc4ncsc4c32)cc1` has an inhibition of 2.64%. `COc1cc(Nc2nccc(-c3cnn4ncccc34)n2)cc(OC)c1` gave an inhibition of 2.46%. For `CCS(=O)(=O)c1ccc(OC)c(Nc2nccc(N(C)c3ccc4c(C)n[nH]c4c3)n2)c1`, the inhibition was 2.41%. `Cc1ccc(Nc2ccnc(Nc3cccc(C(N)=O)c3)n2)cc1O` showed an inhibition of -1.93%. `CS(=O)(=O)Nc1cccc(-c2ccc3c(NC(=O)C4CC4)n[nH]c3c2)c1` showed an inhibition of 0.91%. With `NS(=O)(=O)c1ccc(Nc2cc(-c3cccc(O)c3)n[nH]2)cc1` the inhibition was 3%. With `COC(=O)c1cncc(/C=C/c2c(C)cc(O)cc2C)c1` the inhibition was 1.8%. Work on `COc1cc2ncnc(Nc3ccc(C)c(O)c3)c2cc1OC` yielded an inhibition of 2.17%. `COC(=O)Nc1nc2cc(Oc3ccc(NC(=O)Nc4cccc(Br)c4)cc3)ccc2[nH]1` gave an inhibition of 1.25%. `[O-][S+]1CCN(Cc2ccc(-c3ccc4ncnc(Nc5ccc(OCc6ccccc6)c(Cl)c5)c4c3)o2)CC1` showed an inhibition of 2.94%. In the case of `COc1cc2ncn(-c3cc(OCc4ccccc4S(C)(=O)=O)c(C#N)s3)c2cc1OC`, the inhibition is reported as 2.29%.
